Results as given in ChEMBL document CHEMBL1157539, “Thousands of chemical starting points for antimalarial lead identification” (Nature, 2010).

Tests used:
Type in all cases: functional
Plasmodium falciparum [1] = test: GSK_TCMDC: Inhibition of Plasmodium falciparum 3D7 in whole red blood cells, using parasite LDH activity as an index of growth. Test compounds present at 2uM
Plasmodium falciparum [2] = test: GSK_TCMDC: Inhibition of Plasmodium falciparum Dd2 in whole red blood cells, using parasite LDH activity as an index of growth. Test compounds present at 2uM
HepG2 = test: GSK_TCMDC: Percent inhibition of human HepG2 cell line. Test compounds present at 10uM.

Q: For CCNc1cc(C(=O)N[C@@H](Cc2ccccc2)[C@H](O)CNC2CCC(C(C)(C)C)CC2)cc(N2CCCC2=O)c1 (stereo partly specified), which Inhibition (Plasmodium falciparum [1]) is on record?
A: 98%

Q: What about the Inhibition (Plasmodium falciparum [2]) of the same molecule?
A: 98%

Q: And the Inhibition (HepG2)?
A: 38%

Q: Which Inhibition (Plasmodium falciparum [1]) does the source give for CCCC(=O)NC(c1ccc(C(C)C)cc1)c1ccc2cccnc2c1O (stereo unspecified) here?
A: 90%

Q: What about the Inhibition (Plasmodium falciparum [2]) of the same molecule?
A: 37%

Q: What about the Inhibition (HepG2) of the same molecule?
A: 50%

Q: Which Inhibition (Plasmodium falciparum [1]) does the source give for CCCCCN1CCCN(Cc2cccc(NC(=O)c3cc4ccccc4s3)c2)CC1.O=C(O)C(F)(F)F here?
A: 99%

Q: And the Inhibition (Plasmodium falciparum [2])?
A: 30%

Q: And the Inhibition (HepG2)?
A: 29%

Q: How did the Inhibition (Plasmodium falciparum [1]) turn out when Br.CC1CCC2(CC1)N=C(N)N=C(N)N2OCc1ccc(Br)c2ccccc12 (stereo unspecified) was run?
A: 96%

Q: What about the Inhibition (Plasmodium falciparum [2]) of the same molecule?
A: 40%

Q: What about the Inhibition (HepG2) of the same molecule?
A: 46%

Q: CC1CCN(C(=O)[C@H](Cc2c[nH]c3ccccc23)NS(=O)(=O)c2ccc(Cl)cc2)CC1 was tested. Which Inhibition (Plasmodium falciparum [1]) did it give?
A: 100%

Q: What about the Inhibition (Plasmodium falciparum [2]) of the same molecule?
A: 99%

Q: What about the Inhibition (HepG2) of the same molecule?
A: 0%

Q: With CCc1sc(N2CCN(C)CC2)nc1C(=O)NCCc1ccc(Cl)c(Cl)c1.O=C(O)C(F)(F)F as the molecule, how does the Inhibition (Plasmodium falciparum [1]) read?
A: 92%

Q: What about the Inhibition (Plasmodium falciparum [2]) of the same molecule?
A: 49%

Q: And the Inhibition (HepG2)?
A: 5%

Q: Which results are given for CCOc1ccccc1CCNC(C)Cc1ccc(C(=O)Nc2ccc(CC(C)NCCc3cccc(Cl)c3)cc2)cc1 (stereo unspecified)?
A: Inhibition (Plasmodium falciparum [1]): 97%; Inhibition (Plasmodium falciparum [2]): 59%; Inhibition (HepG2): 100%

Q: Which results are given for COc1cc(NCCCNCc2cn(S(=O)(=O)c3ccccc3)c3ccccc23)nc2ccccc12?
A: Inhibition (Plasmodium falciparum [1]): 100%; Inhibition (Plasmodium falciparum [2]): 77%; Inhibition (HepG2): 36%

Q: What does the source list for CNC(=O)Cc1ccc(C(=O)Nc2cccc(-c3ccc(-c4nc5cccc(C)c5[nH]4)s3)c2)cc1?
A: Inhibition (Plasmodium falciparum [1]): 91%; Inhibition (Plasmodium falciparum [2]): 25%; Inhibition (HepG2): 66%

Q: For CC1(C)NC(N)=NC(=N)N1OCOc1ccc(Cl)cc1.Cl, which Inhibition (Plasmodium falciparum [1]) is on record?
A: 94%

Q: What about the Inhibition (Plasmodium falciparum [2]) of the same molecule?
A: 96%

Q: What about the Inhibition (HepG2) of the same molecule?
A: 68%

Q: What does the source list for CN(CCc1ccccn1)c1cccc2c1nc(-c1cccnc1)n2CCNCc1ccccc1.O=C(O)C(F)(F)F?
A: Inhibition (Plasmodium falciparum [1]): 90%; Inhibition (Plasmodium falciparum [2]): 97%; Inhibition (HepG2): 12%

Q: What does the source list for O=C(N[C@@H](CC1CCCCC1)C(=O)NCCN1CCOCC1)c1ccc(O)c(-c2ccc(Cl)c(Cl)c2)c1?
A: Inhibition (Plasmodium falciparum [1]): 97%; Inhibition (Plasmodium falciparum [2]): 99%; Inhibition (HepG2): 0%

Q: What does the source list for COc1ccc(C2C(C(=O)Nc3cc(OC)c(OC)c(OC)c3)c3cc(OC)c(OC)cc3C(=O)N2C)cc1 (stereo unspecified)?
A: Inhibition (Plasmodium falciparum [1]): 98%; Inhibition (Plasmodium falciparum [2]): 100%; Inhibition (HepG2): 9%

Q: With NC(=O)C1CCN(Cc2cccc(-c3cccc(-c4nc5cc(C(F)(F)F)ccc5[nH]4)c3)c2)CC1.O=C(O)C(F)(F)F as the molecule, how does the Inhibition (Plasmodium falciparum [1]) read?
A: 100%

Q: What about the Inhibition (Plasmodium falciparum [2]) of the same molecule?
A: 100%

Q: What about the Inhibition (HepG2) of the same molecule?
A: 16%

Q: Which Inhibition (Plasmodium falciparum [1]) does the source give for CN1CCN(CC(=O)Nc2cccc(-c3ccc(-c4nc5cc(F)ccc5[nH]4)cc3)c2)CC1 here?
A: 100%

Q: What about the Inhibition (Plasmodium falciparum [2]) of the same molecule?
A: 98%

Q: What about the Inhibition (HepG2) of the same molecule?
A: 20%

Q: Which Inhibition (Plasmodium falciparum [1]) does the source give for Cc1cccc2nc(-c3ccc(-c4ccc(CNCC5CCCO5)cc4)s3)[nH]c12.O=C(O)C(F)(F)F (stereo unspecified) here?
A: 100%

Q: What about the Inhibition (Plasmodium falciparum [2]) of the same molecule?
A: 96%

Q: And the Inhibition (HepG2)?
A: 11%

Q: What does the source list for COc1ccccc1-c1sccc1C(=O)NC1(c2cc(Cl)cc(Cl)c2)CCCC1?
A: Inhibition (Plasmodium falciparum [1]): 88%; Inhibition (Plasmodium falciparum [2]): 95%; Inhibition (HepG2): 0%

Q: With N#CC1(c2ccccc2)CCN(c2nc(NCCCN3CCCC3=O)nc(N3CCCC4CCCCC43)n2)CC1 (stereo unspecified) as the molecule, how does the Inhibition (Plasmodium falciparum [1]) read?
A: 95%

Q: What about the Inhibition (Plasmodium falciparum [2]) of the same molecule?
A: 92%

Q: And the Inhibition (HepG2)?
A: 0%

Q: With c1ccc(CN2CCCN(c3ccc4c(c3)CCN(Cc3ccc(-c5ncc[nH]5)cc3)CC4)CC2)cc1 as the molecule, how does the Inhibition (Plasmodium falciparum [1]) read?
A: 100%

Q: And the Inhibition (Plasmodium falciparum [2])?
A: 73%

Q: And the Inhibition (HepG2)?
A: 6%

Q: How did the Inhibition (Plasmodium falciparum [1]) turn out when CC(=O)Nc1nnc(SCc2c(C)cc(C(C)(C)C)cc2C)s1 was run?
A: 98%

Q: And the Inhibition (Plasmodium falciparum [2])?
A: 91%

Q: And the Inhibition (HepG2)?
A: 3%

Q: How did the Inhibition (Plasmodium falciparum [1]) turn out when NC(=O)c1cccc(C(=O)Nc2cccc(-c3ccc(-c4nc5cc(C(F)(F)F)ccc5[nH]4)cc3)c2)c1 was run?
A: 100%

Q: What about the Inhibition (Plasmodium falciparum [2]) of the same molecule?
A: 78%

Q: What about the Inhibition (HepG2) of the same molecule?
A: 83%

Q: CC(=O)Nc1ccc(CN2CCC(NC(=O)c3cc(-c4ccc(N(C)C)cc4)cs3)C2)cc1.O=C(O)C(F)(F)F (stereo unspecified) was tested. Which Inhibition (Plasmodium falciparum [1]) did it give?
A: 83%

Q: And the Inhibition (Plasmodium falciparum [2])?
A: 1%

Q: What about the Inhibition (HepG2) of the same molecule?
A: 15%

Q: Which Inhibition (Plasmodium falciparum [1]) does the source give for CSc1cccc(NC(=O)c2cc3ccccc3oc2=O)c1 here?
A: 92%

Q: What about the Inhibition (Plasmodium falciparum [2]) of the same molecule?
A: 75%

Q: And the Inhibition (HepG2)?
A: 0%

Q: How did the Inhibition (Plasmodium falciparum [1]) turn out when CCOc1cc(C(=O)NC2CC(C)(C)NC(C)(C)C2)ccc1-c1nc2cc(Cl)ccc2[nH]1 was run?
A: 100%

Q: And the Inhibition (Plasmodium falciparum [2])?
A: 64%

Q: And the Inhibition (HepG2)?
A: 46%

Q: What does the source list for O=C(Nc1ccc(-c2cccc(-c3nc4cc(C(F)(F)F)ccc4[nH]3)c2)cc1)Nc1ccc(F)c(F)c1F?
A: Inhibition (Plasmodium falciparum [1]): 99%; Inhibition (Plasmodium falciparum [2]): 85%; Inhibition (HepG2): 58%

Q: Which Inhibition (Plasmodium falciparum [1]) does the source give for NCc1ccc(CNCc2cccc(-c3cccc(-c4nc5cc(F)ccc5[nH]4)c3)c2)cc1.O=C(O)C(F)(F)F here?
A: 100%

Q: What about the Inhibition (Plasmodium falciparum [2]) of the same molecule?
A: 34%

Q: What about the Inhibition (HepG2) of the same molecule?
A: 15%

Q: Which Inhibition (Plasmodium falciparum [1]) does the source give for COc1cc2cc(Cc3cnc(N)nc3N)ccc2c(OC)c1OC.Cl here?
A: 97%

Q: What about the Inhibition (Plasmodium falciparum [2]) of the same molecule?
A: 2%

Q: And the Inhibition (HepG2)?
A: 1%
